A number with no mark means an inactive call. For some of these results: Results with a measured potency or affinity are listed apart. Activity calls are given as the source filed them. Unless noted, the rule behind the calls is not given here.

Assay [1] in a line: antimalarial activity against Dd2 strain (AID 2302;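 active = growth inhibition above 50% at the single 2 µM test dose, taken to imply half-maximal potency below 2 µM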;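 note: 0% = DMSO untreated growth and 100% = chloroquine plus artemisinin killed control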). To be noted: P. falciparum Dd2 in RBCs, LDH growth readout, 72 h; at 2 µM; active compounds read high.
Assay [2] can be described thus: human hepatoma cell viability loss – ATP luminescence, cytotoxicity control for P. falciparum antimalarial project, primary screen (AID 2303;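 active = inhibition above 50%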;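 note: 0% = DMSO wells and 100% = digitonin-killed cells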). To be noted: HepG2 viability, 24-48 h, at 10 µM, active compounds read high.
For assay [3], the target named is L-lactate dehydrogenase (Plasmodium falciparum (isolate CDC / Honduras)) (UniProt Q27743). Nature of the assay: PfLDH activity inhibition – cell lysate, 3D7 strain, counter-screen for P. falciparum growth inhibition project (AID 2304).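 Note: 0% = vehicle and 100% = reference inhibitor.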 To be noted: P. falciparum 3D7 crude extract, LDH APAD/NBT absorbance; at 2 µM; active compounds read high. For orientation: The purpose of a counterscreen is to sort out artefacts and off-target activity.

Assay [4] is described as follows: inhibition of 3D7 malaria parasite growth – strain 3D7 (AID 2306).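 Note: 0% = DMSO wells and 100% = chloroquine plus artemisinin control wells.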 To be noted: P. falciparum 3D7 erythrocytic growth, LDH absorbance, 72 h; at 2 µM; active compounds read high.
Assay [5] deals with Calcium-dependent protein kinase 1 (Plasmodium falciparum (isolate 3D7)) (UniProt P62344). Nature of the assay: PfCDPK1 kinase inhibitors, biochemical, TCAMS library (AID 1159585; cut-off not given, nearly all actives have IC50 up to about 0.98 µM;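 note: inhibitors leave more ATP so luminescence rises with inhibition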). To be noted: recombinant PfCDPK1, Kinase-Glo ATP depletion luminescence. For orientation: In Kinase-Glo more light means more ATP remaining.
Assay [6] deals with Plasmodium falciparum protein kinase 6 (PK6, PF3D7_1337100) (UniProt Q8IDW1). The experiment in a line: PfPK6 kinase inhibitors, biochemical, TCAMS library (AID 1159586). To be noted: recombinant PfPK6, Kinase-Glo ATP depletion luminescence.
The target in assay [7] is Protein kinase 7 (PK7), Plasmodium falciparum 3D7 (PF3D7_0213400) (UniProt Q7YTF7). The experiment in a line: inhibition of Plasmodium PK7 catalytic activity – biochemical, TCAMS antimalarial set, Kinase-Glo luminescence (AID 1159587). Particulars: recombinant PfPK7, Kinase-Glo ATP depletion luminescence.
Assay [8] deals with Calcium-dependent protein kinase 4 (Plasmodium falciparum (isolate 3D7)) (UniProt Q8IBS5). The experiment in a line: PfCDPK4 kinase inhibitors, biochemical, TCAMS library (AID 1159588; cut-off not given, nearly all actives have IC50 up to about 0.91 µM). Particulars: recombinant PfCDPK4, Kinase-Glo ATP depletion luminescence.
Sequence of Calcium-dependent protein kinase 4 (Plasmodium falciparum (isolate 3D7)) (Q8IBS5 whole entry, looked up): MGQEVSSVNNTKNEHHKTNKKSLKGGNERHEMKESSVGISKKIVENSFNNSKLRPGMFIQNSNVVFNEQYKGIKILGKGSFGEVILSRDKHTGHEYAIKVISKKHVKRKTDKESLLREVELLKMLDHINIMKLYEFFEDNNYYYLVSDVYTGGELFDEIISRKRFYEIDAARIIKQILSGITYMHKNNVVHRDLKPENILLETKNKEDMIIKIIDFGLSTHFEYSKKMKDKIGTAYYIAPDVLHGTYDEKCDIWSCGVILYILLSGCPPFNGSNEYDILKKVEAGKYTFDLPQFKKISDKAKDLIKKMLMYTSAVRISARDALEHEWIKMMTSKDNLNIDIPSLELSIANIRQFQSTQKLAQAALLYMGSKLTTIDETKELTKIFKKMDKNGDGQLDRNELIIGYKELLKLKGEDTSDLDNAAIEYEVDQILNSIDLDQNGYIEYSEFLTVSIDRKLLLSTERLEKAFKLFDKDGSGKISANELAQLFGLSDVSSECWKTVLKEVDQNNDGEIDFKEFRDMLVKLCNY

Sequence of L-lactate dehydrogenase (Plasmodium falciparum (isolate CDC / Honduras)) (Q27743 whole entry, looked up): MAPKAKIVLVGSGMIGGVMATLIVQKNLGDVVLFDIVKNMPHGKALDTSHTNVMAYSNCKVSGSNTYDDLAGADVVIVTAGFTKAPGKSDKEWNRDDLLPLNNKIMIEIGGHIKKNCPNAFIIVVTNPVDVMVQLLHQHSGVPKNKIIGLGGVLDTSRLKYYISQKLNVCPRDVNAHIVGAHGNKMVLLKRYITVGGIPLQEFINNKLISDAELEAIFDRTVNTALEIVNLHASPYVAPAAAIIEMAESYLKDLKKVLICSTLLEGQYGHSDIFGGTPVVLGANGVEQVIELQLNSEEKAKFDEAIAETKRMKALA
Sequence of Plasmodium falciparum protein kinase 6 (PK6, PF3D7_1337100) (Q8IDW1 1-305): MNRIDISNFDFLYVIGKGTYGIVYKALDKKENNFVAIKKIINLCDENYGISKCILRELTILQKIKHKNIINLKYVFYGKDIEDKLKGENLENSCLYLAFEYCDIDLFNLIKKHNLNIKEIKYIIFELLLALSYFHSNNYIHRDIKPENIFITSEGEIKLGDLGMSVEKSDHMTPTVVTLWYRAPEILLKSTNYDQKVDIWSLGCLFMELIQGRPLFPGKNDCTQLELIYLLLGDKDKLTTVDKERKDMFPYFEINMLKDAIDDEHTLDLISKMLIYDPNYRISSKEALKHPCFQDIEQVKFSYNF
Sequence of Calcium-dependent protein kinase 1 (Plasmodium falciparum (isolate 3D7)) (P62344 whole entry, looked up): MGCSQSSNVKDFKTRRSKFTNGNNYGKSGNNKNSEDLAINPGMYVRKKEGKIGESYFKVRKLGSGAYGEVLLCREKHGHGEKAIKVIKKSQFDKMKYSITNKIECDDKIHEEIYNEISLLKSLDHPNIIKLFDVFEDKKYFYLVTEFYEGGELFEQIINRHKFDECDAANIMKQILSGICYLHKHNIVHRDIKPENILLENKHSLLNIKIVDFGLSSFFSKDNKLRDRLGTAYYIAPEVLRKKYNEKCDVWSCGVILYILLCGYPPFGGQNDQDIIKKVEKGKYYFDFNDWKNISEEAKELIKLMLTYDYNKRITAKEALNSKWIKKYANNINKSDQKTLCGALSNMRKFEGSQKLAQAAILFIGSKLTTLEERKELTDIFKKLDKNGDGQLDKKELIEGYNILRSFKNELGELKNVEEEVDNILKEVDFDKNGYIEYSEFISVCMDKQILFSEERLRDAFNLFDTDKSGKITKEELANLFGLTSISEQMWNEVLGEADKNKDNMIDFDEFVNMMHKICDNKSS
Sequence of Protein kinase 7 (PK7), Plasmodium falciparum 3D7 (PF3D7_0213400) (Q7YTF7 1-343): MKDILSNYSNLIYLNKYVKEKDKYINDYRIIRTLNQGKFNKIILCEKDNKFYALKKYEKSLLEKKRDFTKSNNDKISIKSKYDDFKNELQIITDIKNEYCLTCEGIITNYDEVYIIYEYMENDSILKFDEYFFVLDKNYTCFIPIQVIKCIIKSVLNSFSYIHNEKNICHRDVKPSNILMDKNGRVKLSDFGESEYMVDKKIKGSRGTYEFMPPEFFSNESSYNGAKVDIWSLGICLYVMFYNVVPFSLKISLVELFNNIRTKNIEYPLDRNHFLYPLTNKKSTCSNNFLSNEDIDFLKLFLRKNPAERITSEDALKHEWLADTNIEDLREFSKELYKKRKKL

One may read the inhibition as the change of the read-out against control, counted positive when it falls. With `CCN(CCCN1CCCCC1)c1cc(C)nc(Nc2cc(C(F)(F)F)ccc2C)n1`, the values for the growth inhibition in assay [1] and in assay [4] were 41% and 96% (active), respectively. The inhibition was 35% in assay [2] and -2% in assay [3]. In addition, the outcome in assay [5], in assay [6], in assay [7] and in assay [8] was inactive.
With `COc1ccc2nccc([C@@H](O)CN3CCC(NCc4cc5cc(C)ccc5s4)CC3)c2c1`, the growth inhibition in assay [1] is 74% (active); in assay [4], 92% (active). In addition, the inhibition in assay [2] is 13%; in assay [3], 3%. Also, the result in assay [5], in assay [6], in assay [7] and in assay [8] was inactive.
As for `OC(CNc1ccnc(Nc2cccc(Cl)c2)n1)c1ccc(C(F)(F)F)cc1` (stereo not given), the values for the growth inhibition in assay [1] and in assay [4] were 61% (active) and 101% (active), respectively. Also, the inhibition in assay [2] is 13%; in assay [3], 5%. The outcome in assay [5], in assay [6], in assay [7] and in assay [8] was inactive.
With `COc1ccc2nccc([C@@H](O)CN3CCC(NCc4cc5ccccc5[nH]4)CC3)c2c1`, the growth inhibition in assay [1] is 41%; in assay [4], 92% (active). For the same molecule, the values for the inhibition in assay [2] and in assay [3] were 75% (active) and 4%, respectively. In addition, the result in assay [5], in assay [6], in assay [7] and in assay [8] was inactive.
For the molecule `COCCNCc1ncsc1-c1ccc2c(Nc3cc(O)ccc3C)ccnc2c1`, the growth inhibition was 40% in assay [1] and 101% (active) in assay [4]. Also, the inhibition in assay [2] was 9%; in assay [3] it was 6%. Further, the outcome in assay [5], in assay [6], in assay [7] and in assay [8] was inactive.
In the case of `O=C(/C=C/c1ccc(Cl)c(Cl)c1)NCCCCCCN1CCN(C(=O)Nc2cccc(Cl)c2)CC1`, the growth inhibition in assay [1] is 2%; in assay [4] it was 85% (active). The inhibition in assay [2] is 33%; in assay [3], -3%. For the same molecule, the outcome in assay [5], in assay [6], in assay [7] and in assay [8] was inactive.
As for `CCCCN1CCN(CCCCNc2c3ccccc3nc3ccccc23)CC1`, the growth inhibition was 5% in assay [1] and 100% (active) in assay [4]. Further, the inhibition in assay [2] is 27%; in assay [3] it was 4%. Moreover, the result in assay [5], in assay [6], in assay [7] and in assay [8] was inactive.
On to `O=C(Cc1ccc([N+](=O)[O-])cc1)N1CCc2cc3nccc(N4CCN5CCC[C@H]5C4)c3cc21`, for which the growth inhibition in assay [1] is 7%; in assay [4], 95% (active). The inhibition was -7% in assay [2] and -4% in assay [3]. For the same molecule, the outcome in assay [5], in assay [6], in assay [7] and in assay [8] was inactive.
For `O=C(Nc1ccc2nc3n(c(=O)c2c1)CCCCC3)C(=O)N1CCN(c2ccc(F)cc2)CC1`, the growth inhibition is 86% (active) in assay [1] and 93% (active) in assay [4]. In addition, the inhibition was 10% in assay [2] and -1% in assay [3]. In addition, the result in assay [5], in assay [6], in assay [7] and in assay [8] was inactive.
In the case of `Cc1cc(-c2cccc(CNC3CCN(C)CC3)c2)ccc1S(=O)(=O)NCCN1CCCC1`, the figures for the growth inhibition in assay [1] and in assay [4] were 0% and 100% (active), respectively. Also, the values for the inhibition in assay [2] and in assay [3] were 18% and 0%, respectively. Further, the result in assay [5], in assay [6], in assay [7] and in assay [8] was inactive.
With `O=C(Nc1cccc(CN2CCCN(Cc3ccc(F)cc3)CC2)c1)c1cc2ccccc2s1`, the growth inhibition was 36% in assay [1] and 91% (active) in assay [4]. In addition, the inhibition in assay [2] is 29%; in assay [3] it was -9%. The outcome in assay [5], in assay [6], in assay [7] and in assay [8] was inactive.
For `Cc1cccc(Nc2nc(N)c3ccccc3n2)c1`, the growth inhibition in assay [1] was 49%; in assay [4], 99% (active). Moreover, the inhibition in assay [2] is 1%; in assay [3] it was 3%. For the same molecule, the outcome in assay [5], in assay [6], in assay [7] and in assay [8] was inactive.
Take `O=C(Nc1ccc(Br)cc1)Nc1ccc(Cn2ncc(N3CCCNCC3)c(Cl)c2=O)cc1`: the growth inhibition in assay [1] is 15%; in assay [4], 87% (active). Further, the inhibition in assay [2] was -7%; in assay [3], -1%. The result in assay [5], in assay [6], in assay [7] and in assay [8] was inactive.
On to `CC(C)Sc1nc2c(c(=O)n1CCc1ccccc1)C1(CCCC1)Cc1ccccc1-2`, for which the growth inhibition was 88% (active) in assay [1] and 102% (active) in assay [4]. Besides, the inhibition in assay [2] is -3%; in assay [3], -4%. Also, the result in assay [5], in assay [6], in assay [7] and in assay [8] was inactive.
In the case of `COc1ccc(-n2nc(C)cc2C(=O)NCc2ccc(-c3c(C)noc3C)cc2)cc1`, the growth inhibition is 92% (active) in assay [1] and 101% (active) in assay [4]. The inhibition in assay [2] and in assay [3] was 3% in each case. The result in assay [5], in assay [6], in assay [7] and in assay [8] was inactive.
Turning to `CN(C)CCNc1cc(-c2ccc3ccccc3c2)nc2ccccc12`, the growth inhibition in assay [1] is 58% (active); in assay [4], 102% (active). The inhibition in assay [2] was 24%; in assay [3], -5%. Also, the outcome in assay [5], in assay [6], in assay [7] and in assay [8] was inactive.
As for `CCOC(=O)c1c(NC(=O)c2ccccc2)sc2c(O)c(CN(CC)CC)ccc12`, the growth inhibition in assay [1] and in assay [4] was 100% (active) in each case. In addition, the figures for the inhibition in assay [2] and in assay [3] were 9% and 4%, respectively. The outcome in assay [5], in assay [6], in assay [7] and in assay [8] was inactive.
Turning to `Cc1cc(=O)[nH]c(-n2nc(C)cc2NC(=O)CC(c2ccccc2)c2ccccc2)n1`, the results for the growth inhibition in assay [1] and in assay [4] were 62% (active) and 90% (active), respectively. The inhibition in assay [2] was 42%; in assay [3], 2%. The result in assay [5], in assay [6], in assay [7] and in assay [8] was inactive.
As for `Oc1ccc2nc(Nc3ccccc3)nc(NCCc3ccccc3)c2c1`, the growth inhibition in assay [1] and in assay [4] was 100% (active) throughout. Also, the inhibition is 20% in assay [2] and -6% in assay [3]. Moreover, the outcome in assay [5], in assay [6], in assay [7] and in assay [8] was inactive.
`COc1ccc2ncc(F)c(CCN3[C@@H]4CC[C@H]3CC(NCc3cc5c(cn3)OCS5)C4)c2n1` (stereo not given in full): the growth inhibition was 48% in assay [1] and 95% (active) in assay [4]. For the same molecule, the inhibition in assay [2] was 15%; in assay [3], -2%. In addition, the outcome in assay [5], in assay [6], in assay [7] and in assay [8] was inactive.
